Hits are enriched below; roughly 1.3% of the tested compounds scored in any of these assays.
ADAM17 inh = ADAM17 inhibition, QFRET primary screen; inhibition, % at 6.95 µM; P78536; 370,000 tested, 0.83% active; recombinant ADAM17, EDANS/DABCYL FRET peptide cleavage;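 active = inhibition above the mean of compounds lying between control limits plus 3 SD, set per campaign, cut at about 8.5% in these data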
Target sequence (P78536 215-824 limits assumed): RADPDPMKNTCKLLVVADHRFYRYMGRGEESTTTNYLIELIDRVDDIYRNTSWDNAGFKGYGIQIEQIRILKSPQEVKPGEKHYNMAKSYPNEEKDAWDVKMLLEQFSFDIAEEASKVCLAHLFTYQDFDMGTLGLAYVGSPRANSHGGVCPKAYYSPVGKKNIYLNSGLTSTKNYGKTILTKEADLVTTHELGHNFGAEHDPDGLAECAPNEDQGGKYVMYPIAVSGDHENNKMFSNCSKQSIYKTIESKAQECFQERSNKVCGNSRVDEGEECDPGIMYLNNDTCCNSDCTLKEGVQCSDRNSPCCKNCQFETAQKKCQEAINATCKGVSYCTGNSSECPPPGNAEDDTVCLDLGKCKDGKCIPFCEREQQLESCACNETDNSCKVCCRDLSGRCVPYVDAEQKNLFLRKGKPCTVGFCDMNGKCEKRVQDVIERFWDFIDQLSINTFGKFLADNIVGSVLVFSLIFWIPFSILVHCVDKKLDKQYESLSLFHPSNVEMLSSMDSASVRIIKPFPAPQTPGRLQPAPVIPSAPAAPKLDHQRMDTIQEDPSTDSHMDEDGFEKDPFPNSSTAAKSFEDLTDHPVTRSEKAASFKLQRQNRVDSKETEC
GC-A act = GC-A (human) enzyme activation | P16066 | HEK293 GC-A cells, cGMP TR-FRET, EC30 ANP; 0% at EC30 ANP, 100% saturating ANP | activation, % at 10 µM | 370,000 tested, 0.14% active | AID 1671463; in the data active = activation above about 40%
GC-B act = GC-B (human) receptor activation | P20594 | HEK293-GC-B cells, CNP EC30, cGMP TR-FRET; 0% at EC30 CNP, 100% saturating CNP | activation, % at 10 µM | 370,000 tested, 0.11% active;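 active = activation at 10 µM reaching about 35% in either raw or pattern-adjusted values, limit read from the data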
ADAM10 inh = ADAM10 inhibition, QFRET primary screen; AID 720582; 370,000 tested, 0.62% active; O14672; recombinant ADAM10, EDANS/DABCYL FRET peptide cleavage, 3 h; inhibition, % at 7 µM;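 active = inhibition above a per-campaign cutoff equal to the mean of compounds falling between control-based bounds plus 3 SD, cut at about 20% in these data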
ADAM10 ctr = ADAM10 inhibition, counter-screen for ADAM17 exosite hits; recombinant ADAM10, EDANS/DABCYL FRET peptide cleavage, 3 h; inhibition, % at 6.95 µM; 2,900 tested, 47% active; shares compounds with ADAM17 inh; AID 743256;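 active = mean inhibition over the triplicate runs exceeds the activity threshold set in the earlier primary screen, cut at about 20% in these data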
ADAM17 confirm = confirmation of inhibitors of human ADAM17 | shares compounds with ADAM17 inh | recombinant ADAM17, EDANS/DABCYL QFRET peptide cleavage | inhibition, % at 6.95 µM | 2,900 tested, 65% active | AID 743257;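 active = mean inhibition across replicates above the hit cutoff set in the primary screen, cut at about 8.5% in these data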
Each line names hits and unclear results; the compound was inactive in the other large screens (follow-up assays come after a bar, where shown).

Cc1ccc(Sc2ccc(/C=C3/C(=O)NN(c4ccccc4)C3=O)o2)cc1	ADAM17 inh 8.8 | ADAM10 ctr inactive | ADAM17 confirm inactive
CCOC(=O)c1cc(OC(=O)c2ccccc2OC)n(-c2ccccc2)n1	ADAM17 inh 11 | ADAM10 ctr inactive | ADAM17 confirm 12
CN(C)c1ccc(/C=N/NC(N)=S)cc1[N+](=O)[O-]	ADAM17 inh 10 | ADAM10 ctr 28 | ADAM17 confirm 15
O=C(NCCOCC(F)(F)C(F)F)c1cc(F)c(F)cc1Cl	ADAM17 inh 8.7 | ADAM10 ctr inactive | ADAM17 confirm inactive
COc1ccccc1NC(=O)Cn1nc(-c2ccc(Cl)cc2)c2ccccc2c1=O	ADAM17 inh 8.7 | ADAM10 ctr inactive | ADAM17 confirm 14
Cc1cccc(NC(=O)CSc2nc(C)nc3c2c(=O)n(C)c(=O)n3C)c1	none
CCOC(=O)[C@]12CCC=C1N(Cc1ccc3c(c1)OCO3)C(=O)[C@H](CC(=O)NCc1cccc(C(F)(F)F)c1)C2	none
C[C@H](CO)N1C[C@H](C)[C@@H](CN(C)C(=O)CN2CCOCC2)Oc2cc(Br)ccc2S1(=O)=O	none
O=C1c2[nH]nc(-c3ccccc3O)c2C(c2ccc(F)cc2)N1Cc1ccco1 (centres undefined)	none
COc1ccc(OC)c(Nc2ccc(Nc3cc(OC)ccc3OC)nn2)c1	ADAM17 inh 18 | ADAM10 ctr inactive | ADAM17 confirm inactive
CCOc1ccc(NC(=O)CN(C)CC(=O)Nc2cc(Cl)ccc2C#N)cc1OCC	ADAM17 inh 9.0 | ADAM10 ctr inactive | ADAM17 confirm inactive
CCN(CC)S(=O)(=O)c1cc(NC(=O)C(C)N2CCc3ccccc32)ccc1C (centres undefined)	ADAM17 inh 10 | ADAM10 ctr inactive | ADAM17 confirm inactive
CC(Oc1ccccc1)c1ccnn1S(C)(=O)=O (centres undefined)	none
COc1cccc(NC(=O)CSc2nncn2N)c1	ADAM17 inh 9.7 | ADAM10 ctr inactive | ADAM17 confirm inactive
O=C(COc1ccc(C(=O)O)cc1)Nc1cccc(C(F)(F)F)c1	none
O=C(N[C@H]1C/C=C\C[C@@H](CC(=O)N(CCO)Cc2ccccc2)C(=O)NC[C@H](c2ccccc2)OC1=O)OCC1c2ccccc2-c2ccccc21	ADAM17 inh 17 | ADAM10 ctr inactive | ADAM17 confirm inactive
Cc1cc(Oc2ccccc2)nc(SCC(=O)Nc2ccc(Cl)c(Cl)c2)n1	ADAM17 inh 14 | ADAM10 ctr inactive | ADAM17 confirm 12
COC(=O)C1=C(C(=O)OC)SC2(S1)C(C(=O)OC)=C(C(=O)OC)SC1=C2c2cccc(C)c2NC1(C)C	ADAM17 inh 13 | ADAM10 ctr inactive | ADAM17 confirm 11
CC(C)C[C@@H](CO)N1CCN(Cc2cccnc2)CCC1=O	none
COc1ccc(NC(=O)c2cc(-c3cc(F)ccc3OCC3CCCO3)n[nH]2)cc1OC (centres undefined)	none
O=C(CCc1nc(-c2ccccc2F)no1)NCCc1ccccc1F	none
COc1ccc(CC(=O)NC(C)c2ccc3ccccc3c2)cc1 (centres undefined)	none
O=C(COC(=O)C1CC2C=CC1C2)Nc1ccccc1[N+](=O)[O-] (centres undefined)	none
COc1ccc(CN(C)C(=O)c2cc(-c3ccccc3)nc3ccc(C)cc23)c(OC)c1	ADAM17 inh 12 | ADAM10 ctr inactive | ADAM17 confirm inactive
COC(=O)c1cccc(N2C(=O)C[C@](Sc3ccc(OC)cc3)(C(=O)N3CCOCC3)[C@H]2c2ccc(OC)cc2)c1	ADAM17 inh 14 | ADAM10 ctr inactive | ADAM17 confirm inactive
C=C(C)C(=O)N1CC2(CC(c3cccc(NC(=O)CC(c4ccccc4)c4ccccc4)c3)=NO2)C[C@H]1C(N)=O (some centres undefined)	none
Cc1cc(S(=O)(=O)Nc2ccc(C(=O)N3CCN(c4ccccc4O)CC3)cc2)ccc1F	ADAM17 inh 10.0 | ADAM10 ctr inactive | ADAM17 confirm 8.6
Cc1cccc(NS(=O)(=O)c2c(C)[nH]c(C)c2C(=O)N2CCCC2)c1	none

Screens deposited in PubChem BioAssay by several laboratories.
